For 13 sequences, binding signal results are on record in publication PMC11006913.

Holding throughout (experiment): PBM; 200 nM protein, PBS
Details in all cases: dsDNA, one strand shown

Test [1] deals with HOXB9 (Homo sapiens, UniProt P17482 171-250, T197M).
The target of test [2] is HOXB9 (Homo sapiens, UniProt P17482 171-250).
Test [3] deals with HOXD13 (Homo sapiens, UniProt P35453 263-343, T313R).
The target of test [4] is HOXD13 (Homo sapiens, UniProt P35453 263-343).
In test [5] the target is HOXD13 (Homo sapiens, UniProt P35453 263-343, T313A).
Test [6] deals with HOXB9 (Homo sapiens, UniProt P17482 171-250, R186Q).
The target in test [7] is NKX3-2 (Homo sapiens, UniProt P78367 192-278, P234S).
Test [8] concerns the target NKX3-2 (Homo sapiens, UniProt P78367 192-278).
Test [9] has as its target T1, NKX2-6 (Homo sapiens, UniProt A6NCS4 118-204, R150C).
T1 sequence: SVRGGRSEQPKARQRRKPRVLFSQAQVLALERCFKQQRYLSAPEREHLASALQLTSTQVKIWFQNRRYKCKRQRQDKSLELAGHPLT

Test [10] concerns the target PITX2 (Homo sapiens, UniProt Q99697 72-157).
Test [11] has as its target ALX1 (Homo sapiens, UniProt Q15699 118-204, L144V).
Test [12] deals with ALX1 (Homo sapiens, UniProt Q15699 118-204, L144R).
Test [13] concerns the target ALX1 (Homo sapiens, UniProt Q15699 118-204).
Test [14] addresses HOXA2 (Homo sapiens, UniProt O43364 129-215, R185T).
Test [15] has as its target HOXA2 (Homo sapiens, UniProt O43364 129-215, R185K).
In test [16] the target is VAX1 (Homo sapiens, UniProt Q5SQQ9 86-172).
For test [17], the target named is VAX1 (Homo sapiens, UniProt Q5SQQ9 86-172, T142I).
In test [18] the target is HOXA2 (Homo sapiens, UniProt O43364 129-215, Y150S).
Test [19] deals with HOXA2 (Homo sapiens, UniProt O43364 129-215).
Test [20] deals with VAX1 (Homo sapiens, UniProt Q5SQQ9 86-172, K157R).
Chain of VAX1 (Homo sapiens, UniProt Q5SQQ9 86-172, K157R) (Q5SQQ9 86-172 K157R): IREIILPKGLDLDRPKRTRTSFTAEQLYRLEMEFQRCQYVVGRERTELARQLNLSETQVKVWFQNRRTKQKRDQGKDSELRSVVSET

Chain of HOXB9 (Homo sapiens, UniProt P17482 171-250) (P17482 171-250): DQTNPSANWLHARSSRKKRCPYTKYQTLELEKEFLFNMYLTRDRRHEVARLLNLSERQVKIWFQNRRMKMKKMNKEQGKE
Chain of HOXD13 (Homo sapiens, UniProt P35453 263-343, T313R) (P35453 263-343 T313R): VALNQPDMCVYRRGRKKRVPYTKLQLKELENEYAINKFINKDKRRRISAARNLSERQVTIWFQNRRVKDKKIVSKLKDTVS
Chain of HOXB9 (Homo sapiens, UniProt P17482 171-250, T197M) (P17482 171-250 T197M): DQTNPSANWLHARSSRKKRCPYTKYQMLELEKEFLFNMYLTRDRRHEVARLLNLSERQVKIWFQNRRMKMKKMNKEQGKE
Chain of HOXB9 (Homo sapiens, UniProt P17482 171-250, R186Q) (P17482 171-250 R186Q): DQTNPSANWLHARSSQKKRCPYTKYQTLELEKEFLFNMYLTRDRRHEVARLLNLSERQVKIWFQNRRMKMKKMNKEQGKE
Chain of HOXD13 (Homo sapiens, UniProt P35453 263-343, T313A) (P35453 263-343 T313A): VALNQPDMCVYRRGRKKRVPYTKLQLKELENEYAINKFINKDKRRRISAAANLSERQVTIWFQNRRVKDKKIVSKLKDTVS
Chain of HOXD13 (Homo sapiens, UniProt P35453 263-343) (P35453 263-343): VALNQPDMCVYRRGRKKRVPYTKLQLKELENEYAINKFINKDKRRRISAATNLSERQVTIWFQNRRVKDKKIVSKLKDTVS
Chain of NKX3-2 (Homo sapiens, UniProt P78367 192-278, P234S) (P78367 192-278 P234S): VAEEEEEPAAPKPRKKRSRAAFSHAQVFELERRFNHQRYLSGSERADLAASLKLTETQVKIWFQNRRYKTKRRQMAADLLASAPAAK
Chain of ALX1 (Homo sapiens, UniProt Q15699 118-204) (Q15699 118-204): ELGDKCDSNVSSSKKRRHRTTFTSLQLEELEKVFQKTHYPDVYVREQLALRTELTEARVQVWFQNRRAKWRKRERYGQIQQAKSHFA
Chain of ALX1 (Homo sapiens, UniProt Q15699 118-204, L144R) (Q15699 118-204 L144R): as the sequence (Q15699 118-204) above, with L27R counted along it
Chain of ALX1 (Homo sapiens, UniProt Q15699 118-204, L144V) (Q15699 118-204 L144V): as the sequence (Q15699 118-204) above, with L27V counted along it
Chain of NKX3-2 (Homo sapiens, UniProt P78367 192-278) (P78367 192-278): as the sequence (P78367 192-278 P234S) above, with S43P counted along it
Chain of VAX1 (Homo sapiens, UniProt Q5SQQ9 86-172) (Q5SQQ9 86-172): as the sequence (Q5SQQ9 86-172 K157R) above, with R72K counted along it
Chain of HOXA2 (Homo sapiens, UniProt O43364 129-215, R185K) (O43364 129-215 R185K): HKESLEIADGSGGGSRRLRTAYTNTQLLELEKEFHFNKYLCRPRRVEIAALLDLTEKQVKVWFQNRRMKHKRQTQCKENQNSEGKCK
Chain of HOXA2 (Homo sapiens, UniProt O43364 129-215, R185T) (O43364 129-215 R185T): as the sequence (O43364 129-215 R185K) above, with K57T counted along it
Chain of HOXA2 (Homo sapiens, UniProt O43364 129-215, Y150S) (O43364 129-215 Y150S): as the sequence (O43364 129-215 R185K) above, with Y22S, K57R counted along it
Chain of VAX1 (Homo sapiens, UniProt Q5SQQ9 86-172, T142I) (Q5SQQ9 86-172 T142I): as the sequence (Q5SQQ9 86-172 K157R) above, with T57I, R72K counted along it
Chain of HOXA2 (Homo sapiens, UniProt O43364 129-215) (O43364 129-215): as the sequence (O43364 129-215 R185K) above, with K57R counted along it

On to AGCCCCGG, for which the binding signal in test [1] was 8.65 upbm affinity estimate (log intensity, higher = more binding, comparable within an allelic series); in test [2], 8.31 upbm affinity estimate (log intensity, higher = more binding, comparable within an allelic series); in test [3], 9.53 upbm affinity estimate (log intensity, higher = more binding, comparable within an allelic series); in test [4] it was 9.4 upbm affinity estimate (log intensity, higher = more binding, comparable within an allelic series); in [5] it was 9.76 upbm affinity estimate (log intensity, higher = more binding, comparable within an allelic series); in test [6], 8.53 upbm affinity estimate (log intensity, higher = more binding, comparable within an allelic series). In addition, the binding signal is 10.6 upbm affinity estimate (log intensity, higher = more binding, comparable within an allelic series) in [7] and 10.6 upbm affinity estimate (log intensity, higher = more binding, comparable within an allelic series) in [8].
AGGTCTGG: the binding signal was 8.53 upbm affinity estimate (log intensity, higher = more binding, comparable within an allelic series) in test [1]; 8.57 upbm affinity estimate (log intensity, higher = more binding, comparable within an allelic series) in test [2]; 8.64 upbm affinity estimate (log intensity, higher = more binding, comparable within an allelic series) in test [6].
Turning to CGTAGGCC, the binding signal was 8.47 upbm affinity estimate (log intensity, higher = more binding, comparable within an allelic series) in test [1]; 8.61 upbm affinity estimate (log intensity, higher = more binding, comparable within an allelic series) in test [2]; 8.63 upbm affinity estimate (log intensity, higher = more binding, comparable within an allelic series) in test [6].
For the sequence CCTATAAG, the binding signal is 9.17 upbm affinity estimate (log intensity, higher = more binding, comparable within an allelic series) in test [1] and 9.71 upbm affinity estimate (log intensity, higher = more binding, comparable within an allelic series) in test [2].
As for CGCTACCG, the binding signal in test [1] is 8.45 upbm affinity estimate (log intensity, higher = more binding, comparable within an allelic series); in test [2] it was 8.54 upbm affinity estimate (log intensity, higher = more binding, comparable within an allelic series); in [9], 9.4 upbm affinity estimate (log intensity, higher = more binding, comparable within an allelic series); in [6], 8.56 upbm affinity estimate (log intensity, higher = more binding, comparable within an allelic series).
Turning to CAATCAAC, the binding signal in [1] was 9.17 upbm affinity estimate (log intensity, higher = more binding, comparable within an allelic series); in test [2] it was 9.95 upbm affinity estimate (log intensity, higher = more binding, comparable within an allelic series); in test [6], 9.93 upbm affinity estimate (log intensity, higher = more binding, comparable within an allelic series).
Take CCCGCAAG: the binding signal is 8.42 upbm affinity estimate (log intensity, higher = more binding, comparable within an allelic series) in test [1]; 8.44 upbm affinity estimate (log intensity, higher = more binding, comparable within an allelic series) in test [2]; 7.91 upbm affinity estimate (log intensity, higher = more binding, comparable within an allelic series) in [10]; 8.51 upbm affinity estimate (log intensity, higher = more binding, comparable within an allelic series) in test [6].
Consider GCAGGCCC, for which the binding signal in test [1] is 8.19 upbm affinity estimate (log intensity, higher = more binding, comparable within an allelic series); in test [2] it was 8.31 upbm affinity estimate (log intensity, higher = more binding, comparable within an allelic series); in test [3], 9.4 upbm affinity estimate (log intensity, higher = more binding, comparable within an allelic series); in [10], 7.9 upbm affinity estimate (log intensity, higher = more binding, comparable within an allelic series); in test [4], 9.64 upbm affinity estimate (log intensity, higher = more binding, comparable within an allelic series); in [5], 9.61 upbm affinity estimate (log intensity, higher = more binding, comparable within an allelic series). For the same sequence, the binding signal in [6] is 8.26 upbm affinity estimate (log intensity, higher = more binding, comparable within an allelic series).
Take CTGCCGGC: the binding signal in test [1] is 8.63 upbm affinity estimate (log intensity, higher = more binding, comparable within an allelic series); in test [2] it was 8.65 upbm affinity estimate (log intensity, higher = more binding, comparable within an allelic series); in test [3], 9.44 upbm affinity estimate (log intensity, higher = more binding, comparable within an allelic series); in test [4], 9.54 upbm affinity estimate (log intensity, higher = more binding, comparable within an allelic series); in test [5], 9.67 upbm affinity estimate (log intensity, higher = more binding, comparable within an allelic series); in test [6] it was 8.68 upbm affinity estimate (log intensity, higher = more binding, comparable within an allelic series). Besides, the binding signal is 10.4 upbm affinity estimate (log intensity, higher = more binding, comparable within an allelic series) in [7] and 10.3 upbm affinity estimate (log intensity, higher = more binding, comparable within an allelic series) in [8].
Regarding CTCGACCA, the binding signal in test [1] is 8.44 upbm affinity estimate (log intensity, higher = more binding, comparable within an allelic series); in test [2] it was 8.28 upbm affinity estimate (log intensity, higher = more binding, comparable within an allelic series); in test [11] it was 6.22 upbm affinity estimate (log intensity, higher = more binding, comparable within an allelic series); in test [12] it was 6.21 upbm affinity estimate (log intensity, higher = more binding, comparable within an allelic series); in [6] it was 8.38 upbm affinity estimate (log intensity, higher = more binding, comparable within an allelic series); in [13] it was 6.22 upbm affinity estimate (log intensity, higher = more binding, comparable within an allelic series).
Turning to AAGTTATC, the binding signal in test [1] was 9.1 upbm affinity estimate (log intensity, higher = more binding, comparable within an allelic series); in [2] it was 9.66 upbm affinity estimate (log intensity, higher = more binding, comparable within an allelic series).
CGCGCCCC: the binding signal in test [1] was 8.45 upbm affinity estimate (log intensity, higher = more binding, comparable within an allelic series); in test [14] it was 7.42 upbm affinity estimate (log intensity, higher = more binding, comparable within an allelic series); in test [2], 8.02 upbm affinity estimate (log intensity, higher = more binding, comparable within an allelic series); in [15], 10.1 upbm affinity estimate (log intensity, higher = more binding, comparable within an allelic series); in [16] it was 7.05 upbm affinity estimate (log intensity, higher = more binding, comparable within an allelic series); in test [6] it was 8.34 upbm affinity estimate (log intensity, higher = more binding, comparable within an allelic series). For the same sequence, the binding signal is 6.95 upbm affinity estimate (log intensity, higher = more binding, comparable within an allelic series) in test [17]; 10.2 upbm affinity estimate (log intensity, higher = more binding, comparable within an allelic series) in test [18]; 7.21 upbm affinity estimate (log intensity, higher = more binding, comparable within an allelic series) in [19]; 7.04 upbm affinity estimate (log intensity, higher = more binding, comparable within an allelic series) in test [20].
On to CCTAGCCG, for which the binding signal in test [1] is 8.53 upbm affinity estimate (log intensity, higher = more binding, comparable within an allelic series); in test [2] it was 8.64 upbm affinity estimate (log intensity, higher = more binding, comparable within an allelic series); in test [11] it was 6.49 upbm affinity estimate (log intensity, higher = more binding, comparable within an allelic series); in test [12] it was 6.54 upbm affinity estimate (log intensity, higher = more binding, comparable within an allelic series); in test [6] it was 8.65 upbm affinity estimate (log intensity, higher = more binding, comparable within an allelic series); in [13], 6.41 upbm affinity estimate (log intensity, higher = more binding, comparable within an allelic series).
